# Compound activity as filed in PubChem BioAssay.
# Only some compounds are listed: those with a hit (about 22% of all), similar ones and a draw of the others.
# CYP2C9 inhib – inhibitors of human CYP2C9 | P11712 | CYP2C9 Supersomes, luciferin-H conversion, luminescence | inhibition, % at 5 µM | actives 20% (n = 96,000) | AID 777;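 active means blocking of liver enzyme CYP2C9 beyond about 50% at 5 µM, limit read from the data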
# CYP2C19 activ – increases human CYP2C19 enzyme activity; recombinant CYP2C19, luciferin-H EGE luminescence; stronger effect = higher value; 0 = fully inhibited enzyme, 1 = untreated enzyme; P33261; 96,000 tested, under 10 active; AID 1025; activation factor at 5 µM;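 active means activation factor of at least 2 at 5 µM in the primary screen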;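 further: 0 = wells with 2.5 mM tranylcypromine and 1 = vehicle-only wells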
# Target sequence (P33261 whole entry, looked up): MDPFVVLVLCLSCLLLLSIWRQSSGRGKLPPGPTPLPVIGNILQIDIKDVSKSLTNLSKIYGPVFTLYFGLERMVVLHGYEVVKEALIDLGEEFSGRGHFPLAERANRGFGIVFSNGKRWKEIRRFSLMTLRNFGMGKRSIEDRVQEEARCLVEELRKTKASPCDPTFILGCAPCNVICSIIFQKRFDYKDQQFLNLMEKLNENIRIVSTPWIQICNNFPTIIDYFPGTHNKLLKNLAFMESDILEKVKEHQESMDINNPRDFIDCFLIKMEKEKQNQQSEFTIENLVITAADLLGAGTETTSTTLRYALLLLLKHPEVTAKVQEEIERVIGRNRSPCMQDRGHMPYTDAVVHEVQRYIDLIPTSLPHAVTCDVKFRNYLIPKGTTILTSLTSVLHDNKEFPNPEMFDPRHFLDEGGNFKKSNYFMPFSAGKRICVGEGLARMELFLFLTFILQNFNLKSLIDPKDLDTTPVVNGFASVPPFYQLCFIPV
# CYP2C19 inh – blocks human cytochrome P450 2C19; P33261; CYP2C19 Supersomes, luciferin-H EGE luminescence, 30 min; inhibition, % at 5 µM; actives 21% (n = 96,000);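 active means CYP2C19 inhibition above a set limit at 5 µM in the primary screen, cut at about 50% in these data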;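 further: plate controls were negative control wells for no effect and 2.5 mM tranylcypromine positive control for full effect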
# E-sel TNF inh – TNF alpha driven E-selectin expression inhibition | HUVEC TNFa-induced E-selectin immunofluorescence, high content | inhibition, % at 2 µM | actives 0.71% (n = 120,000) | AID 1246;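 active means inhibition above the batch mean plus 3 SD, and confirmed as a hit on visual image review, cut at about 43% in these data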;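 further: 0% = TNF-stimulated DMSO wells and 100% = unstimulated control wells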
# CYP2C9 activ – CYP2C9 (human) activation | P11712 | recombinant CYP2C9, luciferin-H conversion, luminescence; stronger effect = higher value; factor 1 = untreated enzyme, 0 = blocked | activation factor at 5 µM | actives 1.4% (n = 96,000) | AID 1024;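 active means activation factor of 2 or more for CYP2C9 at a 5 µM dose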;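 further: 0 = sulfaphenazole-blocked wells and 1 = vehicle-only wells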
# F-actin modifier – modifiers of cytoskeleton assembly | HUVEC TNFa F-actin phalloidin imaging, high content | inhibition, % at 2 µM | actives 0.18% (n = 91,000);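 active means inhibition above the batch mean plus 3 SD and confirmed as a hit by visual image inspection, cut at about 30% in these data, passing the limit was not always enough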
# Numbers without * were called inactive; . = no result given.
SMILES,CYP2C9 inhib,CYP2C19 activ,CYP2C19 inh,E-sel TNF inh,CYP2C9 activ,F-actin modifier
COc1cc(-c2noc(CCC(=O)Nc3cccnc3)n2)cc(OC)c1OC,37,0.9,13,62*,0.6,-13
CCOC(=O)c1ccc(NC(=O)COc2ccc(S(=O)(=O)N3CCCC3)cc2)cc1,25,0.9,7,8,0.7,-9
Cc1ccc(Nc2nc(CSc3nnnn3-c3ccccc3)cs2)cc1,-68,0.6,35,-29,1.7,3
CC(=O)NC(CC(=O)Nc1ccc(S(=O)(=O)N2CCCCC2)cc1)c1ccccc1 (stereo not given),74*,0.3,69*,-24,0.3,0
Cc1ccc(C2CC(C(F)F)n3ncc(C(=O)Nc4cnn(Cc5ccccc5C)c4)c3N2)cc1 (stereo not given),62*,0.9,8,.,0.4,3
CCCCNCCOCCOc1ccccc1-c1ccccc1,.,.,.,9,.,.
CCn1ncc(Cl)c1C(=O)NC(=S)Nc1c(C)cc(C)cc1[N+](=O)[O-],.,.,.,1,.,.
Cc1cc(=O)oc(C)c1C(=O)Nc1cccc2nonc12,-12,1.1,-13,.,1.1,-35
Cc1cc(NC(=O)NC2CCCN2S(=O)(=O)c2ccc(Cl)cc2)no1 (stereo not given),60*,0.2,80*,-9,0.4,10
CCC1CCC(C(=O)NC(C(=O)Nc2ccc3c(c2)OCCO3)C(C)C)CC1 (stereo not given),31,0.7,29,-7,0.7,-5
CCCc1[nH]nc2c1C(c1ccccc1OC)C(C#N)=C(N)O2 (stereo not given),17,0.7,28,-14,0.8,-10
CCOC(=O)C(Cc1ccc(O)cc1)NC(=O)CNC(=O)C(CC(C)C)NC(=O)OC(C)(C)C (stereo not given),.,.,.,-32,.,.
COc1ccc(C)cc1NC(=O)c1nc2nc(C)cc(C)n2n1,.,.,.,-21,.,13
CCN(C(=O)c1cnc(N2CCN(c3ncccn3)CC2)c2ccccc12)c1cccc(Cl)c1,85*,0,97*,-7,0.2,.
COc1cc2c(cc1OC)CN(Cc1cccs1)CC2,18,0.3,66*,-33,0.8,.
O=C(Nc1cc(C(F)(F)F)ccc1N1CCOCC1)c1ccc2ccccc2n1,60*,0.7,31,4,0.4,12
c1ccc(CN2CCN(C3=Nc4cccc5cccc3c45)CC2)cc1,14,0.4,57*,-3,0.9,17
Cc1ccc2[nH]c3c(c2c1)CN(C(=O)CN1CCN(c2ccccn2)CC1)CC3,21,0.9,11,.,0.8,.
CN(C)/C=N/c1sc2c(c1C#N)CCC2,33,0.3,67*,.,0.7,-3
Cn1c(Cn2cnc3ccccc32)nnc1SCC(=O)CC(=O)Nc1ccccc1,70*,0.7,25,.,0.3,-16
Cn1c(SCC(=O)N2c3ccccc3CCc3ccccc32)nnc1-c1cc2ccccc2cc1O,.,.,.,11,.,.
O=C(CSc1nnc2ccccn12)c1ccc2c(c1)OCCO2,6,0.2,82*,.,0.9,.
CC(=O)Nc1ccc(S(=O)(=O)NCC(C)NS(=O)(=O)c2ccc(NC(C)=O)cc2)cc1 (stereo not given),4,0.9,9,12,1,-11
COCc1[nH]nc2c1C(c1ccc(OC)c(OC)c1)C(C#N)=C(N)O2 (stereo not given),-6,1,-1,16,1.1,-16
O=c1oc2ccccc2cc1-c1csc(NN=C2CCCCC2)n1,78*,0.1,86*,-35,0.2,-1
SMILES,CYP2C9 inhib,CYP2C19 activ,CYP2C19 inh,E-sel TNF inh,CYP2C9 activ,F-actin modifier
COc1ccccc1NC(=O)c1ccc2snnc2c1,.,.,.,16,.,.
Cc1cc(SCCOc2ccc(Br)cc2)nc(N)n1,54*,0.7,32,-24,0.5,.
COc1ccc(N(CC(=O)NCc2ccccc2)S(=O)(=O)c2c(C)nn(C)c2C)cc1,30,0.2,85*,.,0.7,-1
COc1ccc(C(=O)NC(=O)N2CCCCC2)cc1,-6,1,-2,-8,1.1,-5
CNc1sc(C(=O)c2ccccc2F)c(N)c1-c1nc2ccccc2s1,84*,0.1,89*,1,0.2,.
COc1ccc(OC)c(S(=O)(=O)N2CCCCC2C(=O)O)c1 (stereo not given),6,1.1,-11,32,0.9,19
Cc1nc2ccccc2nc1OCC(=O)NCC(F)(F)F,.,.,.,-3,.,.
